Screening results deposited in PubChem BioAssay by ICCB-Longwood Screening Facility, Harvard Medical School.
Shown is part of a subset that was picked to be rich in hits.
MgrA DNA FP = alters Staphylococcus aureus MgrA binding to DNA; fluorescence polarization; inhibition, % (concentration not given with the values); hit rate 0.13% among 84,000; AID 602314; in the data active means inhibition above about 30%, passing the limit was not always enough;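 further: 0% = protein plus DNA without compound and 100% = DNA alone without protein; higher means less MgrA bound to DNA so lower polarization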
Numbers without * were called inactive.

SMILES	MgrA DNA FP
CN1C(=O)NC(=O)/C(=C/c2ccco2)C1=O	12
O=C(COc1ccc(Oc2ccccc2)cc1)N1CCN(Cc2ccccc2)CC1	-1
O=C1NC(=S)N(c2ccccc2)C(=O)/C1=C/C=C/c1ccco1	80*
CC(C)NCc1ccc2c(c1)OCO2	-4
CN1CCc2c(C#N)c(N)n(N)c(=S)c2C1	161*
O=C1NC(=O)N(c2ccccc2)C(=O)/C1=C/c1ccco1	17
CN1CCc2[nH]c(=S)c(C#N)c(-c3ccccc3)c2C1	10
COc1cccc(N2C(=O)NC(=O)C(CCc3ccncc3)(CCc3ccncc3)C2=O)c1	-1
CN1CCc2c(C#N)c(Cl)nc(NCc3ccccc3)c2C1	-1
N#C/C(=C\C(=O)O)c1ccccc1	1
